Test results published in ChEMBL document CHEMBL1201862, “PubChem BioAssay data set” (2004).
The campaign covered roughly 400,000 compounds. About 2,100 (0.53%) were called active. Another 14% or so got no clear call; they are omitted. The rule behind the calls is not given here. Many of the other results were omitted from the sample, so actives are more common in it than they were.

target: Ataxin-2 (Homo sapiens) (UniProt Q99700); test: qHTS for Inhibitors of ATXN expression.; assay type: functional
Sequence (Q99700 whole entry): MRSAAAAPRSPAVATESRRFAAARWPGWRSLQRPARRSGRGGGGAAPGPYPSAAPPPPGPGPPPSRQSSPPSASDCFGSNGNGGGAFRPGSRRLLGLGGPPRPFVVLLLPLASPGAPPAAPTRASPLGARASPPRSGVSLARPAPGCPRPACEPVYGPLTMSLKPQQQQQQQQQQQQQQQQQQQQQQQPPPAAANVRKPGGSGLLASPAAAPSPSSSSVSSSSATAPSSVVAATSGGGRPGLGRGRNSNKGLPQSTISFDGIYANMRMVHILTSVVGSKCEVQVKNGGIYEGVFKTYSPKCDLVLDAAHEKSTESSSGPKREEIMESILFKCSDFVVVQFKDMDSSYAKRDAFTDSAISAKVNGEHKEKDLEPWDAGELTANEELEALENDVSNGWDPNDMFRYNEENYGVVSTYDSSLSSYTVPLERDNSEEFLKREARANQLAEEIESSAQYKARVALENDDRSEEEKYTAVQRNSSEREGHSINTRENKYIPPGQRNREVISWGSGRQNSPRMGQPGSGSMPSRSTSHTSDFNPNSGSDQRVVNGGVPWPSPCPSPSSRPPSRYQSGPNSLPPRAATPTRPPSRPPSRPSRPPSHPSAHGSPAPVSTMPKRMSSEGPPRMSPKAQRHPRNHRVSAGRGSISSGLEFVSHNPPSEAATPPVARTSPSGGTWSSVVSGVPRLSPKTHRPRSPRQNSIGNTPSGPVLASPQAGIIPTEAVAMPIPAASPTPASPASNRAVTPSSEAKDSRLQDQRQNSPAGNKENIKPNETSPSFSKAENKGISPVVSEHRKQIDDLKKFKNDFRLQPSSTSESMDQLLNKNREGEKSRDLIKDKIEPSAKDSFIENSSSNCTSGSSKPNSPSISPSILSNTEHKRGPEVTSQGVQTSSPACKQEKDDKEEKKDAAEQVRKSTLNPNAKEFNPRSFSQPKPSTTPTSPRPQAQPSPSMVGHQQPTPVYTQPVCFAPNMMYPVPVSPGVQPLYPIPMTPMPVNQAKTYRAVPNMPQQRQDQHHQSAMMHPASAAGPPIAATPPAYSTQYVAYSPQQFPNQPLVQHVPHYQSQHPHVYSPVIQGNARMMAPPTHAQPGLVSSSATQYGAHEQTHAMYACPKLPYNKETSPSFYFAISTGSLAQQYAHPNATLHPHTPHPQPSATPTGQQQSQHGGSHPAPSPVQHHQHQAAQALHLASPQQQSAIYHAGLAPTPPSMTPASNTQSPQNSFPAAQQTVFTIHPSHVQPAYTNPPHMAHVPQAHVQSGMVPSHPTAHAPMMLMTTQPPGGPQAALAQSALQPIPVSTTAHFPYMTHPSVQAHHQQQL

| Compound | Potency |
| --- | --- |
| CC[C@@H]1CC=C[C@H]2[C@H]1C(=O)N(Cc1ccccc1)[C@H]2c1ccoc1 | 35.5 µM (active) |
| CCOC(=O)c1cc2c(OC)c(OC)ccc2c2ncc(C#N)c(O)c12 | inactive |
| COc1cc(C(=O)OCC(=O)Nc2ccc(S(=O)(=O)NC3=NCCCCC3)cc2)cc(OC)c1OC | inactive |
| Cc1ccsc1/C=N/N=C/c1sccc1C | inactive |
| O=C(CCn1cnc2onc(-c3ccc(F)cc3)c2c1=O)Nc1cccc(C(F)(F)F)c1 | 20 µM (active) |
| Cc1nn(CC(=O)NCCCN2CCCCC2)c(=O)c2cccn12 | inactive |
| Cc1cc(C(=O)CCl)c(C)n1CCc1ccc(F)cc1 | 37.7 µM (active) |
| Nc1ccc2c(c1)Oc1ccccc1C=C2 | inactive |
| COc1ccc(-c2c(C(F)(F)F)nn3c(O)cc(-c4ccccc4)nc23)cc1 | inactive |
| CC(=O)CC1OC(O)=C(Br)/C1=N/Cc1ccccc1 (stereo not given) | 20 µM (active) |
| O=C(/C=C/Sc1ccccc1)c1ccccc1 | 15.8 µM (active) |
| O=C(Nc1cccc(Br)c1)C1CCCC1 | inactive |
| COc1ccc(-c2[nH]c(-c3ccc(C)cc3)nc2SCC(=O)NCc2ccco2)cc1OC | inactive |
| COc1cccc(/C=C/c2nc(C#N)c(N(C)Cc3ccccc3)o2)c1 | inactive |
| Cc1ccc(S(=O)(=O)N2CCCc3cc(NS(=O)(=O)c4ccc(F)cc4)ccc32)cc1 | 39.8 µM (active) |
| CCOc1ccc(Cl)cc1/C=N/NC(N)=O | inactive |
| CC/N=c1\scc(C)n1/N=C/c1cc(Br)c(O)c(OC)c1 | inactive |
| Cc1ccc(C(=O)Nc2nc3n(n2)C(c2ccccc2)C=C(c2ccccc2)N3)cc1 (stereo not given) | inactive |
| Cc1cc(N2CCN(C(=O)c3ccco3)CC2)n2nc(-c3cccc(Cl)c3)cc2n1 | 35.5 µM (active) |
| C=Cc1ccc(Cn2c(C(=O)O)c(CNCc3cccs3)c3ccc(C)cc32)cc1 | 25.1 µM (active) |
| COc1ccc(N2C3=C(C(=O)CC(C)(C)C3)C(c3ccccc3OC)C3=C2CC(C)(C)CC3=O)cc1 | inactive |
| Cc1nnc(SCc2cccc3ccccc23)s1 | inactive |
| Cc1ccc(CCNC(=O)C[S+]([O-])Cc2nc(-c3cccs3)oc2C)cc1 (stereo not given) | inactive |
| O=c1c2sccc2nc(SCc2cc(=O)n3cc(Cl)ccc3n2)n1Cc1ccccn1 | inactive |
| COc1ccc(Cl)cc1NC(=O)C(OC)c1ccccc1 (stereo not given) | inactive |

| Compound | Potency |
| --- | --- |
| O=S(=O)(NCCc1cccs1)c1ccc(Br)cc1 | inactive |
| CCOC(=O)C1CCCN(CCC(=O)Nc2cc(C)ccc2C)C1 (stereo not given) | inactive |
| O=C(NCc1ccccn1)C(=O)C1C(=O)Nc2ccccc21 (stereo not given) | inactive |
| Cc1cc2n(n1)C(c1ccccc1)CC(c1ccc(Br)cc1)=N2 (stereo not given) | inactive |
| Cn1c(C(=O)N2CCOCC2)cc2c(=O)n3ccccc3nc21 | inactive |
| CCN1C(=O)CC(C(C)C)N(C2CCCC2)c2nc(Nc3ccc(C(=O)NC4CCN(C)CC4)cc3OC)ncc21 (stereo not given) | 22.4 µM (active) |
| Cn1c(=O)n(C)c2cc(NC(=O)CCl)ccc21 | 28.2 µM (active) |
| COC(=O)CN1C(=O)N/C(=C/c2cc(Cl)c(OC)c(OC)c2)C1=O | inactive |
| Cc1ccc(-c2csc3ncnc(Sc4nnc(CN5CCCCCC5=O)o4)c23)cc1 | 39.8 µM (active) |
| Cc1cc(S(=O)(=O)Nc2cccc(-c3ccc(N4CCOCC4)nn3)c2)c(C)cc1Cl | 39.8 µM (active) |
| COc1ccc(/C=C2\SC(=S)N(CCCC(=O)Nc3cc(C)on3)C2=O)cc1OC | inactive |
| CC(C)(C)OC[C@H](NC(=O)c1[nH]cnc1C(=O)Nc1ccccc1F)C(=O)OC(C)(C)C | 35.5 µM (active) |
| CN(CC(=O)Nc1ccc(Cl)cc1)C(=O)COc1ncnc2ccccc12 | inactive |
| O=C(CN1CCN(Cc2ccccc2)CC1)Nc1ccc2c(c1)CCC2 | inactive |
| CN1C(=O)c2ccc(N3CCCC3)cc2C1=O | inactive |
| Cc1cccn2c(=O)c3cc(C(=O)NCc4ccccc4)c(=N)n(CCOCCO)c3nc12 | inactive |
| C[C@H](CO)N1C[C@H](C)[C@@H](CN(C)Cc2ccc(Cl)c(Cl)c2)Oc2c(NC(=O)C3CC3)cccc2C1=O | 28.2 µM (active) |
| CCCCn1nc(NC(=O)CCC)c2cc3cc(OC)ccc3nc21 | inactive |
| CC1(S(=O)(=O)O)CC(=O)c2ccccc2C1=O (stereo not given) | inactive |
| COc1ccc(-n2c(=O)c(CCC(=O)NCCc3ccccc3F)nc3ccccc32)cc1 | inactive |
| CC1(C)NC(=O)N(CC(=O)N2CCN(S(=O)(=O)c3cc(Cl)ccc3Cl)CC2)C1=O | inactive |
| O=C(O)c1cc2c(cc1NC(=O)C1CCCC1)OCCO2 | inactive |
| CCOC(=O)/C=c1\s/c(=C\c2ccc3cc(OC)ccc3c2)c(=O)n1CC(=O)NCc1ccc2c(c1)OCO2 | inactive |
| CN=C(S)N1N=C(c2ccc(C)cc2)CC1c1ccc(N(C)C)cc1 (stereo not given) | inactive |
| CCN(CC)c1cc(C)c(C#N)c2nc3ccccc3n12 | inactive |

| Compound | Potency |
| --- | --- |
| COc1ccc(C(=O)/C=C/C(=O)N(Cc2ccccc2OC)C(C(=O)NC2CCCCC2)c2ccncc2)c(O)c1 (stereo not given) | 26.7 µM (active) |
| COc1cccc(CN=C(S)Nc2cc(C)ccc2C)c1 | inactive |
| Cc1ccc(-c2nc3cc(Br)cnc3nc2-c2ccc(C)cc2)cc1 | inactive |
| CC(C)(C)c1ccc2c(c1)N(CC(=O)N1CCCC1)C(=O)CO2 | inactive |
| O=C(Cn1c2ccccc2c(=O)c2ccccc21)N/N=C/c1ccc(N2CCCC2)c([N+](=O)[O-])c1 | 39.8 µM (active) |
| CC(C)c1ccc(NC(=O)Nc2nc(C(N)c3ccccc3)cs2)cc1 (stereo not given) | 28.2 µM (active) |
| Cc1ccc(C(C)NC(=O)C2CCCC2)c(C)c1 (stereo not given) | inactive |
| Cc1nc2nc(-c3cccs3)cn2nc1C | inactive |
| O=C(N/C(=C/c1cccc(Br)c1)C(=O)N1CCOCC1)c1ccco1 | inactive |
| Cc1ccc(S(=O)(=O)NNc2c3ccccc3nc3ccc(Cl)cc23)cc1 | inactive |
| COc1ccc([N+](=O)[O-])c(S(=O)(=O)c2ccccc2)n1 | 7.52 µM (active) |
| CC(OC(=O)Cn1cnc2c1c(=O)n(C)c(=O)n2C)C(=O)Nc1ccc(Cl)cc1 (stereo not given) | inactive |
| CCc1noc(C)c1C(=O)NNC(=O)COc1ccc(Br)cc1 | inactive |
| CN(C)c1ccc(N=Nc2nc3ccccc3n2C)cc1 | inactive |
| CCOC(=O)c1c(-c2ccccc2)nnn1-c1nc(OCC)nc(N2CCCCC2)n1 | 39.8 µM (active) |
| Cc1c(C(=O)c2cccc([N+](=O)[O-])c2)c2ccccn2c1CCC#N | inactive |
| COc1ccc(C2CC(c3ccc(OC)cc3OC(C)=O)=NN2C(=O)c2ccccc2)cc1 (stereo not given) | inactive |
| CCCCCCCCN1C(=O)[C@H](CC(=O)NCc2ccc(OC)c(OC)c2)C[C@@]2(C(=O)OC)CCCCC=C12 | 35.5 µM (active) |
| CCCCOCCCNC(=O)C[C@@H]1C[C@@]2(C(=O)OC)CCCCC=C2N(Cc2ccc(Cl)cc2Cl)C1=O | 39.8 µM (active) |
| Oc1c(Br)cc(Br)cc1/C=N\c1cccnc1 | inactive |
| CCN(CC)c1ccc2cc(-c3nnc(-c4ccccc4)o3)c(=O)oc2c1 | inactive |
| COc1ccc(-c2cc(C(F)(F)F)n3nc(C(=O)NCCN4CCOCC4)cc3n2)cc1 | inactive |
| COc1cccc(-n2cnnc2SCC(=O)NC2CC2)c1 | inactive |
| CN(CCOc1ccc(Cl)cc1)C(=O)c1ccccc1SCC(=O)N1CCCC1 | inactive |
| CC1(C)C(=O)C=CC(=O)C(C)(C)C(=O)C=CC(=O)C(C)(C)C2=CC=C(O2)C(C)(C)C(=O)C=CC1=O | 39.8 µM (active) |

| Compound | Potency |
| --- | --- |
| CC(O)CNC12CC3CC(CC(C3)C1)C2 (stereo not given) | inactive |
| O=C(CN1C(=O)c2ccc([N+](=O)[O-])cc2C1=O)NCc1ccco1 | inactive |
| S=C(NNC(=S)NC1CC2C=CC1C2)NC1CC2C=CC1C2 (stereo not given) | inactive |
| Cc1cccc(N2C(=O)c3cccc4c(N)ccc(c34)C2=O)c1 | inactive |
| CC(=O)Oc1ccc2cc(-c3nc4ccccc4n3C)c(=O)oc2c1 | inactive |
| COc1ccccc1-c1sc2ccccc2c1C#Cc1ccc(N(C)C)cc1 | inactive |
| O=C1[C@@H](c2ccccc2)[C@@H](c2ccccc2)N1c1cccnc1 | 25.1 µM (active) |
| COc1ccc(CCNc2ncnc3c2cnn3-c2cc(Cl)ccc2C)cc1 | 22.4 µM (active) |
| CCC1CCCCN1S(=O)(=O)c1ccc(C(=O)Nc2sc3c(c2C(=O)NC)CCC3)cc1 (stereo not given) | inactive |
| CCOc1ccc(C2C(C(=O)OC)=CN(C(C)c3ccccc3)C=C2C(=O)OC)cc1 (stereo not given) | inactive |
| CCC(=O)Nc1c(-c2ccccc2)c(=O)c2ccccc2n1C | inactive |
| C1=C(c2ccccc2)Nc2ncnn2C1c1ccccc1 (stereo not given) | inactive |
| Cc1cccc(C2=NN(c3ccccc3)[C@@H](C(=O)N3CCOC3=O)[C@@H]2c2ccc(Cl)cc2)c1 | inactive |
| Cc1ccc(CNS(=O)(=O)c2ccc3c(c2)CCN3C(=O)CCCC(=O)O)cc1 | inactive |
| CC(NC1=NS(=O)(=O)c2ccccc21)C(=O)Nc1ccc(F)cc1Cl (stereo not given) | inactive |
| Cc1cc(N2CCN(C)CC2)nc2ccc(NC(=O)Nc3ccccc3Br)cc12 | 39.8 µM (active) |
| O=C1c2cccc3c([N+](=O)[O-])ccc(c23)C(=O)N1CC1CCCO1 (stereo not given) | inactive |
| CCN(CC)CCNC(=O)c1cc2c(-c3ccc(Cl)cc3)nn(C)c2s1 | 22.4 µM (active) |
| Cc1c(Cl)cccc1-c1ccc(/C=C(\C#N)c2nc3ccccc3[nH]2)o1 | inactive |
| Sc1nnc(-c2ccco2)n1-c1ccc(Br)cc1 | inactive |
| CN1C[C@@H]2[C@@H]3C(=O)N(Cc4ccccc4)C(=O)[C@@H]3[C@](Cc3ccccc3)(C1=O)N2C(=O)c1ccc(C(C)(C)C)cc1 | 15.8 µM (active) |
| O=c1c2ccccc2[nH]c2ccc(O)cc12 | inactive |
| O=C(Cc1cccs1)N1CCN=C1SCc1ccccc1Cl | inactive |
| CC1(C)Cc2nc(Cl)c(C(N)=O)cc2CO1 | inactive |
| CCOC(=O)C1CCN(Cc2nc3ccc([N+](=O)[O-])cc3c(=O)n2-c2ccc(OC)cc2OC)CC1 | inactive |
